Experimental data: PubChem BioAssay (NCATS)
Results filed as inconclusive are left out. Activity calls are given as the source filed them. Calls come from the whole dose curve; as a rule, active = well fitted curve in the direction sought with a large enough effect; inconclusive = small, poorly fitted or top-dose-only effect, or another doubt; inactive = no such curve, though single readings can be large; an effect the other way counts as inactive or inconclusive.

Tested on: Tov112D
Experiment: Primary qHTS to identify gynecologic anti-cancer compounds using libraries of approved drugs and bioactive compounds (AID 1345084); note: nearly all actives have a fitted effect of over 55% in size
Settings: Gynecologic cancer cell panel viability, ATPlite luminescence, 48 h; series mostly up to 57.5 µM
Procedure, shortened: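 In this quantitative HTS, cell killing is estimated from loss of ATP-dependent luciferase light. Cells see five compound concentrations over a 48 h exposure.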
% is set by controls: 0 for no effect and ±100 for the full control effect.

SMILES | Potency
Cc1ccc(/C=N/n2c(-c3ccccc3)csc2=S)cc1 | inactive
CSc1ccc(/C=C2/C(C)=C(CC(=O)O)c3cc(F)ccc32)cc1 | inactive
CCC1(c2cnc[nH]2)Cc2ccccc2C1 | inactive
O=C(Nc1ccc(S(=O)(=O)N2CCOCC2)cc1)c1cc(Cl)ccc1NS(=O)(=O)c1ccc(Cl)s1 | inactive
CN(C(=O)C(Cl)Cl)c1ccc(OC(=O)c2ccco2)cc1 | inactive
O=C1c2ccccc2CCc2ccccc21 | inactive
CC(C)OC(=O)c1cc2c(OCC(O)CNC(C)(C)C)cccc2[nH]1 (stereo not given) | inactive
O=C(O)c1[nH]n(-c2ccc(S(=O)(=O)O)cc2)c(=O)c1N=Nc1ccc(S(=O)(=O)O)cc1 | inactive
O=C(O)CNC(=O)CNC(=O)CNC(=O)CSC(=O)c1ccccc1 | inactive
Cc1ccccc1C(=O)N1CC/C(=N\OS(=O)(=O)O)c2ccc(Cl)cc21 | inactive
OCCCc1ccccc1 | inactive
O=C(CCCCC(=O)Nc1c(I)cc(I)c(C(=O)O)c1I)Nc1c(I)cc(I)c(C(=O)O)c1I | inactive
COCCc1ccc(OCC2CO2)cc1 (stereo not given) | inactive
O=C1OC2(c3ccccc31)c1cc(I)c(O)c(I)c1Oc1c2cc(I)c(O)c1I | inactive
OC(CCCN1CCCCC1)(c1ccccc1)c1ccccc1 | inactive
CCCc1ccc(OCC(=O)N2CCN(C(=O)COc3ccc(CCC)cc3OC)CC2)c(OC)c1 | inactive
CCCC(=O)O[C@]1(C(=O)COC(=O)CC)CC[C@H]2[C@@H]3CCC4=CC(=O)CC[C@]4(C)[C@H]3[C@@H](O)C[C@@]21C | inactive
CCN1CCN(C(=O)N[C@@H](C(=O)N[C@@H]2C(=O)N3[C@@H]2SC(C)(C)[C@H]3C(=O)O)c2ccccc2)C(=O)C1=O | inactive
O=C(O)c1ccccc1Nc1cc(Cl)ccc1C(=O)O | inactive
CCO[C@H](Cc1ccc(OCCc2ccc(OS(C)(=O)=O)cc2)cc1)C(=O)O | inactive

Tested on: not listed separately
Experiment: Drug repurposing screens with cells derived from glioblastoma tumor samples (AID 1345199); note: nearly all actives have a fitted effect of over 40% in size
Settings: GBM patient neurospheres viability, ATP luminescence, 48 h; at 45.9 µM (top of the series); tumour line B
Procedure, shortened: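 Four patient lines of CD133+ GBM neurospheres were screened at several concentrations; hits were retested in those lines plus three slower-growing GBM lines, using 48-hour treatment and ATP-based viability.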

SMILES | activity, negative = cell killing
Nc1nnnn1-c1ccccc1 | -11.1% (inactive)
O=C(O)Cc1ccc(OCCNC[C@H](O)c2ccccc2)cc1 | -8.45% (inactive)
CO[C@@]1(NC(=O)CSC[C@@H](N)C(=O)O)C(=O)N2C(C(=O)O)=C(CSc3nnnn3C)CS[C@@H]21 | -3.3% (inactive)
CCOC(=O)OCC/C(SC(=O)OCC)=C(\C)N(C=O)Cc1cnc(C)nc1N | -4.41% (inactive)
CCCc1c2oc(C(=O)O)cc(=O)c2cc2c(=O)cc(C(=O)O)n(CC)c12 | -3.36% (inactive)
C[C@H]1NCc2cc(-c3ccc4c(=O)c(C(=O)O)cn(C5CC5)c4c3OC(F)F)ccc21 | 3.7% (inactive)
CN1C(=O)CC(C)(c2ccccc2)C1=O (stereo not given) | -1.54% (inactive)
CC(=O)OCC(=O)[C@@]1(O)CCC2C3CCC4=CC(=O)CC[C@]4(C)C3[C@@H](O)C[C@@]21C (stereo not given in full) | -6.98% (inactive)
CC(NN)c1ccccc1 (stereo not given) | -17.4% (inactive)
CN1CCCN=C1/C=C/c1cccs1 | -1.18% (inactive)
OCCc1ccccc1 | -16.7% (inactive)
CN=C(N)NC(=O)Nc1c(C)cccc1C | -6.83% (inactive)
CC(=O)Nc1c(I)c(NC(C)=O)c(I)c(C(=O)O)c1I | -4.92% (inactive)
CN(C)C(=O)CNC(=O)Cc1ccccc1 | -9.58% (inactive)
Cc1cccc(C)c1NC(=O)c1cc(S(N)(=O)=O)c(Cl)cc1O | -11.2% (inactive)
Cc1ccc(/C=N/n2c(-c3ccccc3)csc2=S)cc1 | -0.779% (inactive)
CSc1ccc(/C=C2/C(C)=C(CC(=O)O)c3cc(F)ccc32)cc1 | -6.37% (inactive)
O=C(Nc1ccc(S(=O)(=O)N2CCOCC2)cc1)c1cc(Cl)ccc1NS(=O)(=O)c1ccc(Cl)s1 | -15.3% (inactive)
CN(C(=O)C(Cl)Cl)c1ccc(OC(=O)c2ccco2)cc1 | -5.88% (inactive)
CC(C)OC(=O)c1cc2c(OCC(O)CNC(C)(C)C)cccc2[nH]1 (stereo not given) | -15.9% (inactive)
O=C(O)c1[nH]n(-c2ccc(S(=O)(=O)O)cc2)c(=O)c1N=Nc1ccc(S(=O)(=O)O)cc1 | 1.15% (inactive)
O=C(O)CNC(=O)CNC(=O)CNC(=O)CSC(=O)c1ccccc1 | 2.75% (inactive)
Cc1ccccc1C(=O)N1CC/C(=N\OS(=O)(=O)O)c2ccc(Cl)cc21 | -4.66% (inactive)
OCCCc1ccccc1 | -21.4% (inactive)
O=C(CCCCC(=O)Nc1c(I)cc(I)c(C(=O)O)c1I)Nc1c(I)cc(I)c(C(=O)O)c1I | 0.519% (inactive)
